# According to PubChem BioAssay (EPA / NIEHS):
# Several values for one entry are separate records, joined by “and”; a condition that tells them apart may be missing. Equal entries are not always repeated. Inconclusive results are not listed. Some structures have more than one record in an assay (separate samples or runs), and their calls can disagree. Activity calls are given as the source filed them. Rule for the calls, unless noted: active = hit-call score of the fitted dose curve at least 0.9, where 1 is the maximum; inactive = score below 0.9.
# Experiments:
# [1] = CCTE_Deisenroth_AIME_384WELL_CTox_Inactive: Cytotoxicity Assessment (CTOX) in CCTE's 384-well Estrogen Receptor Transactivation Assay without AIME metabolic competence (metabolism negative), Deisenroth Lab (AID 2284039; active = hit-call score of the fitted dose curve at least 0.9, where 1 is the maximum;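 note: cell viability via live-cell protease substrate cleaved to fluorescent probe; cells exposed 24 h to medium preincubated 2 h with alginate-water beads without S9; loss of fluorescence signal means loss of viability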)
# Outline: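 VM7Luc4E2 cells, metabolism-negative arm: test chemicals (0.002–200 uM, 10 points) pre-incubated 2 h with alginate-water microspheres, then medium transferred to cells for 24 h. Viability read as protease-substrate cleavage to fluorescent probe; loss-of-signal, bidirectional fitting.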
# [2] = CCTE_Shafer_MEA_dev_active_electrodes_number: CCTE's Neural Network Formation Assay for Number of Active Electrodes, Shafer Lab (AID 2284040; active = hit-call score of the fitted dose curve at least 0.9, where 1 is the maximum;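 for AC50: potency for loss of active electrodes versus DMSO so lower counts are hits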)
# Outline: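 Primary rat cortical neurons on 16-electrode MEA wells, exposed from day 0 through day 12 with compound renewed at DIV 5 and 9 feeds. Active electrodes (mean firing ≥5 spikes/min) counted at DIV 5, 7, 9, 12; trapezoidal AUC across days, loss-of-signal versus DMSO.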
# [3] = biological target: Estrogen receptor (Homo sapiens) (UniProt P03372); test: CCTE_Deisenroth_AIME_384WELL_LUC_Shift: CCTE's 384-well Estrogen Receptor Transactivation Assay with AIME metabolic competence data shift (ERTA luciferase; difference in metabolism positive and negative), Deisenroth Lab (AID 2284041);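 note: shift is response with S9 minus without S9 so positive means metabolism raised ER signal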
# Estrogen receptor (Homo sapiens), sequence (P03372 whole entry, looked up): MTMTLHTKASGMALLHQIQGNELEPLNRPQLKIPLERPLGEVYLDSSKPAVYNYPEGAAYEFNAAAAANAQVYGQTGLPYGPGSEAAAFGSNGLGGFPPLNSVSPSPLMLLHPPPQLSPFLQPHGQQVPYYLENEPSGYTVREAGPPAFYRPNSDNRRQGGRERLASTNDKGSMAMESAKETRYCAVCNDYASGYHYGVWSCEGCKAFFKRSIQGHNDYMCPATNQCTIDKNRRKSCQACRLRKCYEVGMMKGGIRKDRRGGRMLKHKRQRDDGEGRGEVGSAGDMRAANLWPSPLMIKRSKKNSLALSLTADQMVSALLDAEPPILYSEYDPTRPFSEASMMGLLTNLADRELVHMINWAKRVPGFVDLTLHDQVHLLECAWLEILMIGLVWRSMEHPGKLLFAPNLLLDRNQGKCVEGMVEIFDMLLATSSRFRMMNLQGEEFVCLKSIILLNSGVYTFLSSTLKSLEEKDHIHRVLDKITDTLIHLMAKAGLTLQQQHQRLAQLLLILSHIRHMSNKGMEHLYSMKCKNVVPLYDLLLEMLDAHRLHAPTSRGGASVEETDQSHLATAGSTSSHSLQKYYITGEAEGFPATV
# Outline: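 Chemicals (0.002–200 uM, 10 points) pre-incubated 2 h with alginate-encapsulated induced male Sprague Dawley rat liver S9 or S9-free, then medium applied 24 h to VM7Luc4E2 cells; luciferase. Endpoint is per-concentration difference, S9-positive minus negative.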
# [4] = CCTE_Shafer_MEA_dev_bursting_electrodes_number: CCTE's Neural Network Formation Assay for Number of Bursting Electrodes, Shafer Lab (AID 2284043; active = hit-call score of the fitted dose curve at least 0.9, where 1 is the maximum;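 for AC50: potency is for loss of bursting electrodes relative to DMSO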)
# Outline: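 Primary rat cortical neurons plated on 16-electrode MEA wells, exposed from day 0 with compound renewed at DIV 5 and 9. Electrodes bursting ≥1 burst per 2 min counted on days 5, 7, 9 and 12; trapezoidal AUC across days, fitted for loss versus DMSO.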
# [5] = CCTE_Shafer_MEA_dev_burst_duration_mean: CCTE's Neural Network Formation Assay for Mean Burst Duration, Shafer Lab (AID 2284045);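 for AC50: curve fitted for loss meaning shorter burst duration than DMSO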
# Outline: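 Primary rat cortical neurons on 48-well 16-electrode MEA plates, exposed from day 0 with renewal at DIV 5 and 9; spontaneous activity recorded on days 5, 7, 9, 12. Well-mean burst duration across bursting electrodes, collapsed as trapezoidal AUC; DMSO baseline.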
# [6] = CCTE_Shafer_MEA_dev_interburst_interval_mean: CCTE's Neural Network Formation Assay for Mean Interburst Interval, Shafer Lab (AID 2284046);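 note: well-mean interburst interval of bursting electrodes as AUC over four recording days; curve fitted for decrease in interburst interval relative to DMSO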
# Outline: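 Recordings on days 5, 7, 9 and 12 give well-mean interburst interval across actively bursting electrodes, summarized as area under the curve. Cultures: rat cortical neurons, continuous exposure from day 0, compound renewed at feeds; decrease analyzed versus DMSO.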
# [7] = CCTE_Shafer_MEA_dev_inter_network_spike_interval_mean: CCTE's Neural Network Formation Assay for Mean Inter-network Spike Interval, Shafer Lab (AID 2284047);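 for AC50: potency for a decrease in mean inter-network spike interval below DMSO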
# Outline: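 Primary rat cortical neurons on 16-electrode MEA wells, exposed from plating day 0 through DIV 12, compound renewed at DIV 5 and 9 media changes. Mean interval between network-spike peaks recorded DIV 5, 7, 9, 12; collapsed as trapezoidal AUC, fitted downward versus DMSO.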
# [8] = CCTE_Shafer_MEA_dev_network_spike_number: CCTE's Neural Network Formation Assay for Number of Network Spikes, Shafer Lab (AID 2284048);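 for AC50: fit as a loss of signal meaning fewer network spikes than DMSO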
# Outline: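 Primary rat cortical neurons on PEI/laminin 48-well MEA plates, dosed from plating day 0 for 12 days, renewed at DIV 5 and 9. Network spike counts recorded DIV 5, 7, 9, 12, collapsed as trapezoidal AUC; DMSO baseline.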
# [9] = CCTE_Shafer_MEA_dev_network_spike_peak: CCTE's Neural Network Formation Assay for Mean Number of Electrodes in Network Spike, Shafer Lab (AID 2284049);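 for AC50: fitted for loss of signal meaning fewer electrodes in network spikes than DMSO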
# Outline: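 Network-spike peak electrode count from recordings on days 5, 7, 9 and 12 was combined as trapezoidal area under the curve. Rat cortical cultures were treated continuously from plating, with compound renewed at each feed (DIV 5, 9); fits versus DMSO.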
# DIO2 (gene 1734) = test: CCTE_GLTED_hDIO2: CCTE's human Deiodinase 2 (DIO2) Inhibition Assay, Great Lakes Toxicology and Ecology Division (GLTED) Lab (AID 2284050; active = hit-call score of the fitted dose curve at least 0.9, where 1 is the maximum)
# Protocol: CCTE_GLTED_hDIO2 is a cell-free, single-readout assay designed to test the inhibitory activity of chemicals toward human iodothyronine Deiodinase type 2 (DIO2) enzyme. Enzyme is incubated in presence of test chemical for 3 hours during which uninhibited enzyme liberates free iodide from substrate. Free iodide is measured in a second step using the Sandell-Kolthoff method.CCTE_GLTED_hDIO2 is the assay component measured from the CCTE_GLTED_hDIO2 assay. It is designed to make measurements of enzyme activity, a form of enzyme reporter, as detected with absorbance signals by spectrophotometry.Data from the assay component CCTE_GLTED_hDIO2 was analyzed into 1 assay endpoint. This assay endpoint, CCTE_GLTED_hDIO2, was analyzed in the positive analysis fitting direction relative to DMSO as the negative control and baseline of activity. Using a type of enzyme reporter, loss-of-signal activity can be used to understand changes in the enzymatic activity as they relate to the gene DIO2. Furthermore, this assay endpoint can be referred to as a primary readout, because the performed assay has only produced 1 assay endpoint. To generalize the intended target to other relatable targets, this assay endpoint is annotated to the 'deiodinase' intended target family, where the subfamily is 'deiodinase Type 2'.
# Human deiodinase type 2 (hDIO2) assay, developed at Great Lakes Toxicology and Ecology Division (GLTED) within the EPA's Center for Computational Toxicology and Exposure (CCTE), is designed to test the chemicals' ability to inhibit DIO2. Assay is based on iodide release measured by the Sandell-Kolthoff method and is run in 96-well plate format with assay plates run in triplicate (n=3). The method used for the deiodinase assay was largely based on Renko et al. (2012, 2015). These works describe the utilization of the SK reaction to measure deiodinase-liberated iodide in a 96-well-plate format. […]
smiles,measurement,setting,value
c1ccc2c(c1)-c1cccc3c1c-2cc1ccccc13,AC50,[1],19.8 µM (active)
same,AC50,[2],7.57 µM (active)
same,outcome,[3],inactive
same,AC50,[4],5070 nM (active)
same,outcome,[5],inactive
same,outcome,[6],inactive
same,outcome,[7],inactive
same,outcome,[8],inactive
same,AC50,[9],6.22 µM (active)
CCOC(N)=O,outcome,[1],inactive
same,outcome,[3],inactive
CCOc1ccc2[nH]cc(C(=O)NCc3ccccc3)c(=O)c2n1,AC50,[2],1.23 µM (active)
same,outcome,[3],inactive
same,AC50,[4],804 nM (active)
same,outcome,[5],inactive
same,outcome,[6],inactive
same,outcome,[7],inactive
same,outcome,[8],inactive
same,outcome,[9],inactive
OCc1ccccc1,outcome,[1],inactive
same,outcome,[3],inactive
COS(C)(=O)=O,outcome,[1],inactive
same,outcome,[3],inactive
C[C@@H](Oc1ccc(CNC(=O)c2cccnc2Oc2ccc3c(c2)OCO3)c(F)c1)C(=O)O,outcome,[1],inactive
same,outcome,[3],inactive
C=CCc1cc(S(=O)(=O)c2ccc(O)c(CC=C)c2)ccc1O,outcome,[1],inactive
same,outcome,[3],inactive
same,AC50,DIO2 (gene 1734),120 µM (active)
NC(=O)NN=Cc1ccc([N+](=O)[O-])o1,AC50,[1],108 µM (active)
same,outcome,[3],inactive
CCc1cccc(CC)c1N,AC50,[1],160 µM (active)
same,outcome,[3],inactive
OCC(CO)(CO)CO,outcome,[1],inactive
same,outcome,[3],inactive
CC(=O)c1ccccc1,outcome,[1],inactive
same,outcome,[3],inactive
CCCCCOC(C)=O,outcome,[1],inactive
same,outcome,[3],inactive
CC(C)CC(C)O (stereo unspecified),outcome,[1],inactive
same,outcome,[3],inactive
O=C1CN(N=Cc2ccc([N+](=O)[O-])o2)C(=O)N1,AC50,[1],31.2 µM (active)
same,outcome,[3],inactive
COc1cc2c(c(OC)c1OC)-c1ccc(OC)c(=O)cc1[C@@H](NC(C)=O)CC2,AC50,[1],19.8 µM (active)
same,AC50,[2],0.0284 µM (active)
same,outcome,[3],inactive
same,AC50,[4],27 nM (active)
same,AC50,[5],6.51 nM (active)
same,AC50,[6],15.9 nM (active)
same,AC50,[7],26.2 nM (active)
same,AC50,[8],26 nM (active)
same,AC50,[9],0.0261 µM (active)
OCCOCCOCCO,outcome,[1],inactive
same,outcome,[3],inactive
OC(O)(C(F)C(O)(O)C(F)(F)F)C(F)(F)F,AC50,[2],3.9 µM (active)
same,outcome,[2],inactive
same,outcome,[4],inactive
same,outcome,[5],inactive
same,outcome,[6],inactive
same,outcome,[7],inactive
same,outcome,[8],inactive
same,outcome,[9],inactive
CCc1ccc(O)c(C(C)(C)C)c1,outcome,[1],inactive
same,outcome,[3],inactive
CCCc1ccccc1,outcome,[1],inactive
same,outcome,[3],inactive
CCN(CC)C(=S)SSC(=S)N(CC)CC,outcome,[1],inactive
same,AC50,[2],118 nM (active) and 54.8 nM (active)
same,outcome,[3],inactive
same,AC50,[4],108 nM (active) and 46.3 nM (active)
same,AC50,[5],103 nM (active) and 38.3 nM (active)
same,AC50,[6],200 nM (active) and 55.2 nM (active)
same,AC50,[7],225 nM (active) and 91.6 nM (active)
same,AC50,[8],102 nM (active) and 52.1 nM (active)
same,AC50,[9],110 nM (active) and 50.8 nM (active)
CCCCOC(=O)c1ccccc1,outcome,[1],inactive
same,outcome,[3],inactive
c1ccc2ncccc2c1,outcome,[3],inactive
CC[C@H](C)C(=O)O[C@H]1C[C@H](O)C=C2C=C[C@H](C)[C@H](CC[C@@H](O)C[C@@H](O)CC(=O)O)[C@H]21,AC50,[2],2.28 µM (active)
same,outcome,[5],inactive
same,outcome,[6],inactive
same,outcome,[7],inactive
same,AC50,[8],143 nM (active)
same,AC50,[9],3.06 µM (active)
CCn1nc(C)c2c1C(=O)NCC(c1ccc(O)cc1)=N2,outcome,[3],inactive
Cn1cc[nH]c1=S,outcome,[2],inactive
same,outcome,[4],inactive
same,outcome,[5],inactive
same,outcome,[6],inactive
same,outcome,[7],inactive
same,outcome,[8],inactive
same,outcome,[9],inactive
